MITF act = increases MITF-driven TRPM1 promoter luciferase signal. SK-MEL-5 TRPM1-promoter luciferase, 24 h; % of positive control, neutral wells = 0. activation, % at 12.5 µM. 300,000 compounds, 0.75% hits. AID 588334;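 active = mean activation of at least 80% with every replicate also reaching 80%; inconclusive = mean reaches 80% but some replicate falls short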
HSF1 inh = HSF1 inhibition | 300,000 compounds, 0.77% hits | NIH3T3-HGL HSE-luciferase, MG132-induced, luminescence 8 h; hits give low values | activity change, negative = inhibition, % at 7.5 µM (by protocol) | AID 2098;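 active = more than half of replicate wells show activity change below -50%, luminescence cut by over half; inconclusive = some wells, but at most half, below -50%; inactive = no replicate well below -50%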;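 note: luciferase reports HSF-1 transcriptional activity via heat shock element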
Wnt bcat act = Wnt/beta-catenin pathway activation; Wnt/beta-catenin reporter cell assay, activator, plate reader; activation, % at 9.35 µM; 300,000 compounds, 1.2% hits; AID 743398; in the data active = activation above about 30%, passing the limit was not always enough; inconclusive = no clear call, values can overlap the other calls
esBAF inh = blocks esBAF chromatin remodeling in mouse ES cells. Bmi1-luciferase knock-in reporter, 24 h; 100% = twice the neutral-well signal. reporter increase, % at 12.5 µM. 350,000 compounds, 2% hits; in the data active = activation above about 40%; inconclusive = no clear call, values can overlap the other calls;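 note: a rise in the Bmi1 reporter signal indicates esBAF inhibition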
HSF1 activator = increases HSF-1 driven luciferase reporter signal | activation, % at 9 µM | NIH3T3-HGL HSF-1 luciferase reporter, MG132, 8 h; 100% = twice DMSO control signal | 300,000 compounds, 1.7% hits;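 active = mean replicate activation of at least 50% with a set share of replicates each reaching 50%; inconclusive = only one of those two conditions met; inactive = mean below 50% and too few replicates reaching it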
Numbers stand for hits. Rows were chosen to be rich in hits. Some 3.9% of all compounds tested hit in one or more screens of this group.

What do the screens show for `Cc1ccc(NC(=O)CN(C)CC(=O)NC2CCCc3ccccc32)cc1` (centres undefined)?
MITF act: inactive; HSF1 inh: inactive; Wnt bcat act: 40; esBAF inh: inactive; HSF1 activator: inactive

How did O=C(Nc1nccs1)c1ccc(Cl)s1 do in these assays?
MITF act: inactive; HSF1 inh: inactive; Wnt bcat act: inactive; esBAF inh: 52; HSF1 activator: inactive

Results for O=C(Nc1cccn(Cc2c(Cl)cccc2Cl)c1=O)c1ccccc1Cl ?
MITF act: inactive; HSF1 inh: inactive; Wnt bcat act: inactive; esBAF inh: inactive; HSF1 activator: 89

Results for CCCCNc1c(-c2ccc(SC3CCCCC3)cc2)nc2ccccn12 ?
MITF act: inactive; HSF1 inh: inactive; Wnt bcat act: 37; esBAF inh: inactive; HSF1 activator: inactive

How did Cc1ccsc1C(=O)N1CCc2ccccc2C1 do in these assays?
MITF act: inactive; HSF1 inh: inactive; Wnt bcat act: inactive; esBAF inh: inactive; HSF1 activator: inactive

Results for CCCCOc1ccc(CSc2ncn[nH]2)cc1 ?
MITF act: inactive; HSF1 inh: inactive; Wnt bcat act: inactive; esBAF inh: inactive; HSF1 activator: 86

How did COc1ccc(NC(=O)Nc2ccc3c(c2)C(=O)N([C@H](C)CO)C[C@@H](C)[C@H](CN(C)C(=O)NC(C)C)O3)cc1 do in these assays?
esBAF inh: inactive

Results for C=CCn1c(=O)c2ccccc2n2c(SCC(=O)Nc3sc(C)c(CC)c3C(=O)OCC)nnc12 ?
MITF act: inactive; HSF1 inh: inactive; Wnt bcat act: inactive; HSF1 activator: 54

How did CCCCOc1ccc(S(=O)(=O)N2CCCCCC2)cc1 do in these assays?
MITF act: inactive; HSF1 inh: inactive; esBAF inh: inactive; HSF1 activator: 66

How did C[C@H]1CN([C@@H](C)CO)C(=O)c2cc(-c3cccc(F)c3)cnc2O[C@H]1CN(C)C(=O)c1ccccn1 do in these assays?
esBAF inh: inactive

How did CCCCNc1c(-c2ccc(SC(C)CC)cc2)nc2ccccn12 (centres undefined) do in these assays?
MITF act: inconclusive; HSF1 inh: inactive; Wnt bcat act: inactive; esBAF inh: inactive; HSF1 activator: inactive

How did CCCS/C(N)=N/N=C/c1cc(C)ccc1O do in these assays?
MITF act: 123; HSF1 inh: inactive; HSF1 activator: 60

What do the screens show for `COc1ccccc1NC(=O)N1C[C@H]2[C@@H](c3ccccc31)[C@@H](CO)N2Cc1ccccc1F`?
esBAF inh: inactive

How did O=C(Cc1ccccc1)N1CC[C@@H]2[C@H](CO)Nc3ccc(C#Cc4cccc(F)c4)cc3[C@@H]21 do in these assays?
esBAF inh: inactive

How did O=C(N=Nc1c(O)n(Cc2ccccc2)c2ccccc12)c1ccc(O)cc1 do in these assays?
MITF act: 150; HSF1 inh: inactive; HSF1 activator: 62

Results for C[C@H]1CN([C@@H](C)CO)C(=O)c2cccc(NC(=O)Nc3cccc4ccccc34)c2O[C@H]1CN(C)C(=O)Nc1cccc2ccccc12 ?
esBAF inh: inactive

Results for CN1C(=O)c2cc(NC(=O)c3cccs3)ccc2OC[C@H]2O[C@H](CC(=O)NCC3CC3)CC[C@H]21 ?
esBAF inh: inactive

What do the screens show for `COC(=O)C1=C(C(=O)OC)[C@@H]2N(C)c3ccccc3[C@@]23C[C@@H](C(=O)OC)N(C(=O)CC(C)C)C3=N1`?
MITF act: inactive; HSF1 inh: -74.9; Wnt bcat act: inactive; esBAF inh: inactive; HSF1 activator: inactive

How did Cc1ccc(NC(=O)Nc2ccc3c(c2)CCC3)c(C)c1 do in these assays?
MITF act: inactive; Wnt bcat act: inactive; esBAF inh: inactive

How did CCc1ccc(NC(=O)c2cnn3ccccc23)cc1 do in these assays?
MITF act: inactive; HSF1 inh: inactive; Wnt bcat act: inactive; esBAF inh: inactive; HSF1 activator: inactive

What do the screens show for `Cc1nc(CCNS(=O)(=O)c2cccs2)cs1`?
MITF act: inactive; HSF1 inh: inactive; esBAF inh: inactive; HSF1 activator: inactive

What do the screens show for `COc1ccc(-c2nc3c4ccccc4[nH]c(=O)n3n2)cc1`?
HSF1 inh: inactive; Wnt bcat act: 59; esBAF inh: 46; HSF1 activator: inactive

Results for C[C@H](CO)N1C[C@H](C)[C@H](CN(C)C(=O)Nc2cccc3ccccc23)Oc2ccc(NS(C)(=O)=O)cc2CC1=O ?
esBAF inh: inactive

Results for COc1ccc(C(=O)/C=C/Nc2ccc([N+](=O)[O-])cc2C)cc1OC ?
MITF act: inactive; HSF1 inh: inactive; Wnt bcat act: inactive; HSF1 activator: inactive

How did O=C(Nc1cccc2c1CCCC2)c1cc([N+](=O)[O-])ccc1Cl do in these assays?
MITF act: inactive; HSF1 inh: inactive; HSF1 activator: 54.6

Results for CCCCOc1ccc2c(c1)C(=O)c1cc(O)ccc1-2 ?
MITF act: 86; HSF1 inh: inactive; Wnt bcat act: inactive; HSF1 activator: 64

How did Cn1c(/C=N/Nc2nc3ccccc3[nH]2)nc2ccccc21 do in these assays?
MITF act: inactive; HSF1 inh: inactive; Wnt bcat act: inconclusive; HSF1 activator: inactive

Results for COc1ccc(/C=C/C(O)=C2/C(=O)N(C)C3(C)CC2c2ccccc2O3)cc1 (centres undefined) ?
MITF act: inactive; HSF1 inh: inactive; Wnt bcat act: inactive; esBAF inh: inactive; HSF1 activator: 65

What do the screens show for `Nn1c(SC/C=C/c2ccccc2)nnc1-c1cccnc1`?
MITF act: inactive; HSF1 inh: inactive; HSF1 activator: inactive

How did CCCC(=O)n1nc(-c2ccc(C)cc2)nc1NCc1ccco1 do in these assays?
MITF act: inactive; HSF1 inh: inactive; Wnt bcat act: 47; HSF1 activator: inactive

What do the screens show for `NC(c1ccc(F)c(F)c1)c1nc(-c2ccc3ccccc3c2)cs1` (centres undefined)?
Wnt bcat act: inactive; esBAF inh: inactive

What do the screens show for `Nc1nonc1-n1nnc(C(=O)N/N=C/c2ccc(OCc3ccccc3F)cc2)c1CN1CCCCC1`?
MITF act: 84; HSF1 inh: inactive; Wnt bcat act: inactive; esBAF inh: inactive; HSF1 activator: inactive

How did Oc1c(C(Nc2nccs2)c2ccc(C(F)(F)F)cc2)ccc2cccnc12 (centres undefined) do in these assays?
MITF act: inactive; HSF1 inh: -59; Wnt bcat act: inactive; HSF1 activator: inactive

Results for C[C@@H]1CCCCO[C@@H](CN(C)CC2CCCCC2)[C@H](C)CN([C@H](C)CO)C(=O)c2cc(NC(=O)CCCCCC(=O)Nc3ccccc3N)ccc2O1 ?
esBAF inh: inactive

What do the screens show for `CCOC(=O)c1ccc(NC(=O)Cn2ncc(Cl)c(Cl)c2=O)cc1`?
MITF act: inactive; HSF1 inh: -93.5; Wnt bcat act: inactive; HSF1 activator: inactive

Results for CC(C)c1ccc(OCc2ccc(C(=O)O)o2)cc1 ?
MITF act: inactive; Wnt bcat act: inactive; esBAF inh: inconclusive

How did C[C@@H]1CCCCO[C@H](CN(C)CC2CC2)[C@@H](C)CN([C@@H](C)CO)C(=O)c2cc(NS(=O)(=O)c3ccccc3)ccc2O1 do in these assays?
esBAF inh: inactive

How did O=[N+]([O-])c1cccnc1Oc1ccc(C2SCCS2)cc1 do in these assays?
MITF act: 103; HSF1 inh: inactive; Wnt bcat act: 51; HSF1 activator: inactive
